Here are results for seven compounds from PubChem BioAssay AID939 (National Center for Advancing Translational Sciences (NCATS), 2007).

Inconclusive results are not listed. Active and inactive are the calls of the source. Calls come from the whole dose curve; as a rule, active = well fitted activation curve with a large enough effect in the main read-out, with a control signal flat; inconclusive = small, poorly fitted or top-dose-only effect, or effect the other way, or a change in a side signal; inactive = no such curve, though single readings can be large or run the other way.

Test [1] is described as follows: Confirmation Concentration-Response Assay for Agonists of the Thyroid Stimulating Hormone Receptor. For activation: % of control where 0% means no effect. To be noted: HEK293 TSHR-CNG cells, membrane potential dye, cAMP; measured here: parental HEK293 counter-screen max. The source says:
(§1) NIH Chemical Genomics Center [NCGC] NIH Molecular Libraries Screening Centers Network [MLSCN] MLSCN Grant: 1 X01 MH080680-01 PI Name: Dr. Marvin Gershengorn, NIH NCGC Assay Overview: Thyroid Stimulating Hormone Receptor TSH is an alpha/beta heterodimeric glycoprotein hormone secreted from the anterior pituitary gland which belongs to the glycoprotein hormone family. The actions of TSH are mediated by a seven-transmembrane receptor, which upon TSH binding couples preferentially to the G-alpha (s) protein (Gs), resulting in activation of adenylate cyclase and increase in cyclic adenosine 3', 5' monophosphate (cAMP). The TSH receptor (THSR) is mainly expressed in thyroid follicular cells and regulates their growth and function. Recombinant TSH is used to activate TSHR in patients with thyroid cancer receiving thyroid hormone suppression therapy and to screen for residual tumor after surgery, but it is expensive and must be administered intramuscularly. An orally active small molecule TSHR agonist would serve as an invaluable research tool for studying TSHR pharmacology and physiology, and would have multiple advantages in therapeutic settings. However, no selective small molecule agonist of the TSH receptor exists, and no small molecule screen for TSHR agonists has ever been reported. This cell based assay utilized a cyclic nucleotide gated ion channel (CNG) as a biosensor for cAMP induction by potential TSHR agonists. TSHR cell line HEK 293 cells stably expressing the TSHR as well as a modified CNG were purchased from BD biosciences. Stimulation of cAMP production causes the CNG to open and subsequent membrane depolarization to occur. A fluorescent membrane potential dye (BD biosciences) was utilized to detect cAMP stimulation in TSHR cells. The cells were maintained in DMEM medium (Invitrogen) containing 10 % FBS (Hyclone), 100 units/ml Penicillin, 100 ug/ml Streptomycin (Invitrogen), and 250 ug/ml Geneticin (Invitrogen) and 1 ug/ml Puromycin (Invitrogen) at 37C in 5% CO2. HEK 293 cells expressing CNG but without TSHR (parental cells) were used in concert to control for compounds signaling through endogenous receptors and targets of HEK 293 cells.
(§2) NCGC Assay Protocol Summary: High Throughput Screening. Freshly passaged cells (TSHR or parental) were dispensed into 1536-well assay plates at 4 ul/well in DMEM containing phenol red (Invitrogen), 10% FCS (Hyclone), and 100 units/ml Penicillin, 100 ug/ml Streptomycin (Invitrogen) and incubated at 37 C with 5% CO2 for 20 to 36 hrs before the robotic screening. The screen was initiated by addition of 4 ul/well membrane potential dye containing 100 uM RO 20-1724 (Sigma Aldrich), followed by 60 min incubation at room temperature to allow for dye equilibration across the cell membrane. 23 nl/well compound or control was then added to the assay plates, which were incubated for additional 30 min before reading a Envision fluorescence plate reader (Perkin Elmer) in bottom-read mode for fluorescence intensity (emission at 590 nm). Keywords: Thyroid-stimulating hormone TSH, TSHR, TSHR agonist, quantitative high throughput screening, qHTS, HTS, probe identification, CNG, cAMP, cyclic nucleotide gated ion channel PubChem
In general terms: The purpose of a counterscreen is to sort out artefacts and off-target activity.

In test [2] the target is Thyrotropin receptor (Homo sapiens) (UniProt P16473). The test is described as above. To be noted: HEK293 TSHR-CNG cells, membrane potential dye, cAMP; series mostly up to 25.6 µM.
Text: as §1, §2
Potency is the fitted concentration of half-maximal effect.

Thyrotropin receptor (Homo sapiens), sequence (P16473 whole entry, looked up): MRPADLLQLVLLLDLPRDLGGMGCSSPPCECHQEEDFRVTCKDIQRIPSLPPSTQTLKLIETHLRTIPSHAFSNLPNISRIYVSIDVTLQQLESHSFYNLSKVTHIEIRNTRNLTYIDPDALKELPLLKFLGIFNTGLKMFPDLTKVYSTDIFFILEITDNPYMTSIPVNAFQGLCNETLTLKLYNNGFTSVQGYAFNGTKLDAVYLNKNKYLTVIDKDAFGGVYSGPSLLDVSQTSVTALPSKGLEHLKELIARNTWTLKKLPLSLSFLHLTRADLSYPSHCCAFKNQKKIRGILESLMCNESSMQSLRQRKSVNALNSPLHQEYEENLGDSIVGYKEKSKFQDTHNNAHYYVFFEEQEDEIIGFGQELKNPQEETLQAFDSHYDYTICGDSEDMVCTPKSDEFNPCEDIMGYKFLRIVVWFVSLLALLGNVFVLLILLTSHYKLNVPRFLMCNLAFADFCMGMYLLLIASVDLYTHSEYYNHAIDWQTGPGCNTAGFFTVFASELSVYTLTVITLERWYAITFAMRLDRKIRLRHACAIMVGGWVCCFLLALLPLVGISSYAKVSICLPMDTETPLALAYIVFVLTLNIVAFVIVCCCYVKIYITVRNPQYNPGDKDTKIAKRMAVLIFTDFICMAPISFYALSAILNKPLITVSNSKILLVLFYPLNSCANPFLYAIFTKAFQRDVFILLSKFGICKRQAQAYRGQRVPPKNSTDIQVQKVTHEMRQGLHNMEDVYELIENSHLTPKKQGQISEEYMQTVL

`O=C(Nc1nc2ccccc2n1CCN1CCCC1)c1ccc(Cl)cc1`: the max response in test [1] is -11%. For the same compound, in test [2], the Potency result is “inactive”.
Taken in the same sequence, the figures for `CCOC(=O)C1=C(C)OC(N)=C(C(=O)OC)C12C(=O)Nc1ccc(Br)cc12` (centres undefined) were -4.55% and “inactive”.
For `CCC(=NCC1CCCO1)c1c(O)n(Cc2ccccc2)c(=O)[nH]c1=O` (centres undefined), in test [1], the max response turned out to be 5.62%. Moreover, the Potency entry in test [2] is “inactive”.
For `CN(C)c1ccc(CN2CC=C(c3ccc(F)cc3)CC2)cc1`, in that order: 5.57% and “inactive”.
For `C=CCN1C(=O)C2(C(C(=O)OCC)=C(N)Oc3c2c(=O)oc2ccccc32)c2ccccc21` (centres undefined), in that order: -4.89% and 5.01 µM (active).
Taken in the same sequence, the figures for `O=c1[nH]c(=O)n(Cc2ccco2)c(O)c1C=NC1CC1` were 5.23% and “inactive”.
Consider `CCn1c(C)c(C(=O)O)c2cc(OC)ccc21`, for which, in test [1], the max response came out at 6.15%. The Potency result in test [2] is “inactive”.
